Compound activity deposited in PubChem BioAssay by several laboratories.
Sampled rows, rich in hits. Any-hit rate of the full collection: about 1.3%.
3CLpro inhibitor – SARS-CoV 3CLpro protease inhibition | hit rate 0.14% among 290,000 | AID 1706 | recombinant SARS-CoV 3CLpro, quenched FRET peptide cleavage | inhibition, % at 6 µM | P0C6X7; in the data active = inhibition above about 12%
TcdB GH inh – TcdB glycohydrolase inhibition; P18177; TcdB glycohydrolase enzymatic assay, plate reader; inhibition, % at 9.99 µM; hit rate 0.24% among 350,000; AID 652162; in the data active = inhibition above about 10%
SSB-PriA inh – blocks PriA binding to SSB C-terminal tail; AlphaScreen SSBct-PriA binding, biotinylated peptide; inhibition, % at 33 µM; hit rate 0.6% among 430,000; in the data active = inhibition mostly above about 37%, no sharp cut-off; inactive = mostly below about 20%;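 also: plate controls were negative control peptide for no effect and reference peptide for full effect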
DUSP3 inh – DUSP3 (human) phosphatase inhibition; AID 1654; recombinant VHR phosphatase, pNPP absorbance; hit rate 0.52% among 290,000; P51452; inhibition, % at 13.3 µM; in the data active = inhibition above about 50%
Target sequence (P51452 whole entry, looked up): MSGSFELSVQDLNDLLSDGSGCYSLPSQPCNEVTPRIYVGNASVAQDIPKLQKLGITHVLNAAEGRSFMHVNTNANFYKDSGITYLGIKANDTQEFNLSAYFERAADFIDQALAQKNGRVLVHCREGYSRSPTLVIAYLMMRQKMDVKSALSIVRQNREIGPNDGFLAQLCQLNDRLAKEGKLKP
BH1578 lux ind – induces V. cholerae light production without autoinducers; V. cholerae BH1578 lux reporter, luminescence, 6 h; activation, % at 18.7 µM; hit rate 0.16% among 350,000; in the data active = activation mostly above about 9.7%, no sharp cut-off
CCHFV vOTU inh – CCHFV vOTU protease inhibition; Pep-AMC fluorescence; inhibition, % at 11.5 µM; AID 651958; hit rate 0.55% among 370,000; in the data active = inhibition above about 30%; also: 0% = vehicle wells with enzyme and 100% = no enzyme wells
The depositor's hits bear a star; i = inactive; nt = no result given; ! = not confirmed by another sample.

SMILES	3CLpro inhibitor	TcdB GH inh	SSB-PriA inh	DUSP3 inh	BH1578 lux ind	CCHFV vOTU inh
Cc1cc(C)nc(NS(=O)(=O)c2ccc(NC(=O)c3ccc(C)c(Br)c3)cc2)n1	nt	nt	-24.0	nt	nt	nt
COc1ccc2c(c1)CCC[C@@]2(O)CNC(=O)c1c(C)nn(C)c1C	nt	nt	0.0	nt	nt	nt
COc1ccc(-c2cc(SCC(=O)Nc3ccc(OC(F)(F)F)cc3)ncn2)cc1	nt	nt	-24.0	nt	nt	nt
Cc1nn(-c2ccccc2)c(C)c1C=NNc1nc2ccccc2[nH]1	nt	nt	56.0*	nt	nt	nt
Cc1ccc(NC(=O)C2OCCc3ccccc32)cc1C (stereo not drawn)	0.0	11.4*	-19.9	16.4	-0.3	11.1
Cc1cc(N2CCN(c3ccc([N+](=O)[O-])c4cccnc34)CC2)c2ccccc2n1	2.5	nt	-1.1	7.8	-0.3	nt
O=C(CCn1cnc2ccccc2c1=O)NCC1CCCN1c1ccccc1 (stereo not drawn)	nt	nt	9.0	nt	nt	nt
CC1(C)Cc2nc(-c3ccccc3)nc(SCC(=O)N3CCOCC3)c2CO1	-5.4	1.3	-7.2	38.7	-0.4	-4.4
Cc1cccc(C(=O)Nc2ccc(C(=O)N3CCCCC3C)cc2)c1 (stereo not drawn)	5.7	3.3	-2.9	56.7*	-0.3	2.0
CCOC(=O)CC(=O)CSc1nnc(NC(=O)C2CC(=O)N(c3ccccc3)C2)s1 (stereo not drawn)	nt	nt	-5.0	nt	nt	nt
COc1cc(/C=N/NC(=O)c2ccc3c(c2)OCO3)ccc1O	0.7	0.6	nt	66.5	-0.1	16.9
CC(Oc1ccc(Cl)cc1Cl)C(=O)Nc1ccc(O)cc1 (stereo not drawn)	3.0	14.5*	-14.8	4.5	-0.7	26.1
Cc1cccc(NC(=O)NCc2ccc3c(c2)cc(C)n3C)c1	4.5	-0.8	45.9*	23.6	-0.3	6.8
O=C(NCCCn1ccnc1)C(=O)NCC1OCCN1S(=O)(=O)c1ccc(Cl)cc1 (stereo not drawn)	1.8	-0.5	60.9*	-3.6	-0.2	1.0
CN1CCN(NC(=O)CSc2cccc3cccnc23)CC1	nt	nt	91.0*	nt	nt	nt
N#CC1C(=N)Oc2c(oc(CO)cc2=O)C1c1ccc2c(c1)OCO2 (stereo not drawn)	nt	nt	-7.0	nt	nt	nt
COc1ccc2nc(N(CCN(C)C)C(=O)c3ccc4c(c3)OCCO4)sc2c1	1.8	2.4	-14.1	15.0	i	12.7
O=C(N=C1SC2CS(=O)(=O)CC2N1c1ccc(Cl)cc1)C1CCCO1 (stereo not drawn)	-1.6	-0.9	0.7	-5.0	-0.7	7.2
COC(=O)Cc1c(C)c2ccc(OCC(=O)N(C)C)cc2oc1=O	2.6	nt	-2.3	50.9*	i	-61.9
Cc1oncc1C(=O)NC1CCC(Oc2nccnc2C#N)CC1 (stereo not drawn)	nt	nt	-6.0	nt	nt	nt
COc1ccc(C(=O)OCC(=O)Nc2nnc(-c3ccccc3)o2)cc1	-1.4	-0.1	-0.1	10.5	i	14.2
CC(C(=O)N1CCCCCC1)N(c1ccc(Cl)cc1)S(C)(=O)=O (stereo not drawn)	3.3	1.9	-4.7	2.3	-0.5	-1.3
Cc1cc(C(=O)CCl)c(C)n1Cc1ccco1	25.1*	0.4	23.0	12.3	-0.2	-9.2
CCOc1ccc(-c2nnc3ccc(SCC(=O)c4ccccc4)nn23)cc1	nt	nt	4.0	nt	nt	nt
CC(=NNC(=O)C(C)Oc1ccc([N+](=O)[O-])cc1)c1ccccn1 (stereo not drawn)	nt	nt	47.8*	nt	nt	nt
SMILES	3CLpro inhibitor	TcdB GH inh	SSB-PriA inh	DUSP3 inh	BH1578 lux ind	CCHFV vOTU inh
COc1cccc2sc(N(CC3CCCO3)C(=O)/C=C/c3ccc4c(c3)OCO4)nc12 (stereo not drawn)	nt	nt	-11.0	nt	nt	nt
O=c1[nH]c2cccnc2c(=O)n1Cc1ccccn1	nt	nt	-17.0	nt	nt	nt
O=C(Nc1ccc(OCC(F)(F)C(F)F)c(C(F)(F)F)c1)c1ccccc1	12.2	nt	-12.4	nt	i	18.5
COc1ccc(Cc2cc(NCc3ccccc3)c3ncn(C(C)C)c3c2)cc1	nt	-0.9	66.0*	nt	i	4.6
Cc1ccc(-c2ccc(N3CCN(C(=O)c4cccs4)CC3)nn2)c(C)c1	nt	nt	3.0	nt	nt	nt
Cc1ccc(S(=O)(=O)Cc2ccc(C(=O)N3CCc4ccccc4C3)o2)cc1	0.1	-0.2	-6.4	54.5*	-0.2	0.1
O=C(Nc1nc(-c2ccccn2)cs1)c1ccc(N2CCCC2)nn1	nt	nt	72.0*	nt	nt	nt
CN(C)C1C(=O)C(C(N)=O)=C(O)C2(O)C(=O)C3=C(O)c4c(O)cccc4C(C)(O)C3CC12 (stereo not drawn)	1.7	nt	-6.6	5.5	-0.5	nt
O=C(COc1ccccc1)NCCCn1nc(-c2ccco2)ccc1=O	nt	nt	-16.0	nt	nt	nt
COc1cc(/C=N/NC2=NCCCCC2)ccc1O	-2.2	14.2*	nt	-8.5	-0.9	-4.1
O=c1[nH]c(CSc2nnc(Cc3ccccc3)o2)nc2ccccc12	-3.9	18.9*	-17.2	16.5	-0.2	-5.5
O=c1cc(-c2ccccc2)[nH]n1-c1ccccc1	nt	-0.5	10.0	nt	i	25.0
O=C(NCCN1Cc2cc(Cl)ccc2OCC1=O)c1cnccn1	nt	nt	50.0*	nt	nt	nt
Clc1cc2c(c3ncccc13)OCN(CCCN1CCOCC1)C2	nt	nt	105.0*	nt	nt	nt
CCN(CC)CCN(C(=O)c1cc2ccccc2cc1OC)c1nc2ccc(F)cc2s1	-4.3	0.8	46.9*!	48.2	-1.0	19.8
O=C(Nc1ccc(N2CCCC2)c(Cl)c1)c1ccc2c(c1)OCCO2	0.4	nt	-10.5	nt	-0.6	8.9
CC[n+]1ccc(/C=C/c2ccc(N(C)C)cc2)c2ccccc21	-9.2	15.0*	23.2	15.8	-0.9	25.1
CC(C(=O)NCc1cccnc1)c1ccc([N+](=O)[O-])cc1 (stereo not drawn)	-3.7	1.2	-13.1	52.0*	-0.4	11.7
CCN1CCN(C(=O)CN2C(=O)COc3ccc(S(=O)(=O)N4CCOCC4)cc32)CC1	-0.5	0.5	-23.9	56.8*	1.1	9.6
CCCCCc1c2c(cc(O)c1C(=O)O)OC(=O)c1cc(C(=O)CCCC)c(OC)cc1O2	nt	2.0	-0.9	nt	-0.5	22.8
Cc1c(Cl)cccc1NC(=O)CSc1nc2ccsc2c(=O)n1Cc1ccco1	nt	nt	-9.0	nt	nt	nt
CC1C(c2ccc3c(c2)OCO3)c2cc3c(cc2OC1N1CCOCC1)OCO3 (stereo not drawn)	nt	10.6*	2.4	nt	i	-1.9
COC(=O)c1cc(NC(=O)CN(c2ccccc2OC)S(=O)(=O)c2ccccc2)ccc1Cl	13.4*	1.4	10.8	6.2	nt	5.2
COc1ccc(C(=O)NCCc2ccc3c(c2)CCCN3C)c(OC)c1	nt	nt	62.0*	nt	nt	nt
CCOc1cc(C(=O)NCCc2ccc3c(c2)CCCN3C)cc(OCC)c1OCC	nt	nt	36.0*	nt	nt	nt
SMILES	3CLpro inhibitor	TcdB GH inh	SSB-PriA inh	DUSP3 inh	BH1578 lux ind	CCHFV vOTU inh
O=C1C=C(Nc2ccccc2)C(=O)c2ccccc21	0.8	0.3	0.1	16.5	-0.1	17.5
C/C(=N\OCC(=O)Nc1nc2ccccc2s1)c1ccccc1	6.3	10.0*	nt	-3.9	-3.3	10.9
Cc1cc(CNC(=O)c2cc3ccccc3s2)c(C)o1	nt	nt	-10.0	nt	nt	nt
COc1ccc(N2CCN(C(=O)c3ccc(Cn4nc(C)c([N+](=O)[O-])c4C)o3)CC2)cc1	0.1	2.9	47.5*	24.9	-0.2	-2.3
Cc1cccnc1NC(=O)[C@H]1CCCN(c2ccc(-n3ccnc3)nn2)C1	nt	nt	-10.0	nt	nt	nt
Cn1cc(CC(=O)NCC2CCCN2c2ccccc2)c2ccccc21 (stereo not drawn)	nt	nt	39.0*	nt	nt	nt
COc1ccc(NS(=O)(=O)c2nnc(NC(=O)c3ccccc3F)s2)cc1	3.4	0.3	100.1*	1.6	-0.2	3.8
